Test [1] can be described thus: NCI Yeast Anticancer Drug Screen. Data for the rad50 strain (AID 155).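 Also: 0% = growth of vehicle-only cultures of the same strain.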 The settings on record: S. cerevisiae rad50 strain growth inhibition, stronger effect = higher value. The method, boiled down: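 Genetically altered yeast (DNA repair pathway); compound treatment; growth inhibition vs vehicle ctrl.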
Test [2] can be described thus: NCI Yeast Anticancer Drug Screen. Data for the mec2-1 strain (AID 157). The following applies: S. cerevisiae mec2-1 strain, stronger effect = higher value. The method, boiled down:
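Mutant yeast (mec2-1) grown with compound; growth inhibition relative to vehicle control reported.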

Test [3] can be described thus: NCI Yeast Anticancer Drug Screen. Data for the sgs1 mgt1 strain (AID 161).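 Also: 0% = growth of cultures given vehicle only.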 The following applies: S. cerevisiae sgs1 mgt1 strain, stronger effect = higher value. Put shortly:
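Percent growth inhibition was derived by comparing compound-exposed mutant yeast with vehicle-exposed cultures. The strain carries alterations in DNA damage repair.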

A short description of test [4]: NCI Yeast Anticancer Drug Screen. Data for the cln2 rad14 strain (AID 165).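 Also: 0% = growth equal to vehicle treated cultures.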 The settings on record: S. cerevisiae cln2 rad14 strain, stronger effect = higher value. The method, boiled down: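 Readout is yeast growth inhibition versus vehicle-treated controls, using a strain with cln2 and rad14 alterations exposed to compound.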
The nature of test [5]: NCI Yeast Anticancer Drug Screen. Data for the bub3 strain (AID 167). The settings on record: S. cerevisiae bub3 mutant strain, stronger effect = higher value. The method, boiled down:
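Yeast carrying a defined mutation is treated with each compound, and growth is compared with that of vehicle-exposed cells to give inhibition.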

The nature of test [6]: NCI Yeast Anticancer Drug Screen. Data for the mlh1 rad18 strain (AID 175). The following applies: S. cerevisiae mlh1 rad18 strain growth inhibition, stronger effect = higher value. Put shortly: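 Genetically defined yeast (DNA repair-deficient) exposed to compounds; growth inhibition determined relative to vehicle.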
Where [7] appears, read: at 5.0 µM (retest, dose inferred, filed as 0.5).
The mark [8] stands for this setting: at 50.0 µM (retest, dose inferred, filed as 5.0).

About 79,000 compounds went through this panel and 15% of them were active in at least one assay; those are over-represented in the sample as a whole. A number with no mark means an inactive call. Active and inactive are the calls of the source. Rule as the data show it: active = growth inhibition above about 70%; inactive = the rest.

Consider `O/N=C1/CC2CCCc3ccc4cccc1c4c32` (stereo not given), for which the growth inhibition was -18% in test [1] (setting [7]); -10% in test [1] (setting [8]); 60.2% in test [1] (at 50.0 µM); -18% in test [2] (setting [7]); -3% in test [2] (setting [8]); 22.4% in test [2] (at 50.0 µM). Moreover, the growth inhibition was -18% in test [3] (setting [7]); 15% in test [3] (setting [8]); 22.9% in test [3] (at 50.0 µM); -24% in test [4] (setting [7]); -20% in test [4] (setting [8]); 12.2% in test [4] (at 50.0 µM). Moreover, the growth inhibition in test [5] (setting [7]) is -12%; in test [5] (setting [8]), 25%; in test [5] (at 50.0 µM), 81.8% (active); in test [6] (setting [7]) it was -26%; in test [6] (setting [8]) it was 3%; in test [6] (at 50.0 µM), -4%.
In the case of `C=C1C(=O)[C@]23C[C@H]1CC[C@H]2[C@@]12CO[C@@H](O)[C@@H]1C(C)(C)[C@@H](O)C[C@@H]2OC3=O`, the growth inhibition in test [1] (setting [7]) was 8%; in test [1] (setting [8]) it was 6%; in test [1] (at 50.0 µM), 2.3%; in test [2] (setting [7]) it was -19%; in test [2] (setting [8]), 79% (active); in test [2] (at 50.0 µM), -5.25%. Further, the growth inhibition was 9% in test [3] (setting [7]); 27% in test [3] (setting [8]); 25.4% in test [3] (at 50.0 µM); -7% in test [4] (setting [7]); 95% (active) in test [4] (setting [8]); 67.2% in test [4] (at 50.0 µM). Further, the growth inhibition was -5% in test [5] (setting [7]); 95% (active) in test [5] (setting [8]); -0.9% in test [5] (at 50.0 µM); -1% in test [6] (setting [7]); 11% in test [6] (setting [8]); 24.4% in test [6] (at 50.0 µM).
For the compound `O=c1[nH]c(=O)c2n[nH]nc2[nH]1`, the growth inhibition is 6% in test [1] (setting [7]); 3% in test [1] (setting [8]); 0.45% in test [1] (at 50.0 µM); -1% in test [2] (setting [7]); 5% in test [2] (setting [8]); -4.95% in test [2] (at 50.0 µM). For the same compound, the growth inhibition in test [3] (setting [7]) is 1%; in test [3] (setting [8]), 9%; in test [3] (at 50.0 µM) it was 33.4%; in test [4] (setting [7]) it was 9%; in test [4] (setting [8]), 8%; in test [4] (at 50.0 µM) it was -42.5%. The growth inhibition was 3% in test [5] (setting [7]); 3% in test [5] (setting [8]); 7.7% in test [5] (at 50.0 µM); 3% in test [6] (setting [7]); 6% in test [6] (setting [8]); 24.1% in test [6] (at 50.0 µM).
With `N#Cc1ccc(C(F)(F)F)cc1[N+](=O)[O-]`, the growth inhibition in test [1] (setting [7]) was 47%; in test [1] (setting [8]) it was 99% (active); in test [1] (at 50.0 µM) it was 99% (active); in test [2] (setting [7]), 44%; in test [2] (setting [8]), 99% (active); in test [2] (at 50.0 µM), 99.2% (active). The growth inhibition in test [3] (setting [7]) was 63%; in test [3] (setting [8]), 99% (active); in test [3] (at 50.0 µM), 99.4% (active); in test [4] (setting [7]), 20%; in test [4] (setting [8]), 99% (active); in test [4] (at 50.0 µM), 98.8% (active). Also, the growth inhibition in test [5] (setting [7]) is 31%; in test [5] (setting [8]) it was 99% (active); in test [5] (at 50.0 µM) it was 99.2% (active); in test [6] (setting [7]) it was 37%; in test [6] (setting [8]) it was 99% (active); in test [6] (at 50.0 µM), 99.2% (active).
As for `O=S(=O)(CC(Br)c1ccccc1)CC(Br)c1ccccc1` (stereo not given), the growth inhibition in test [1] (setting [7]) was -3%; in test [1] (setting [8]), -1%; in test [1] (at 50.0 µM) it was 50.2%; in test [2] (setting [7]) it was 19%; in test [2] (setting [8]) it was 41%; in test [2] (at 50.0 µM) it was 43%. Besides, the growth inhibition in test [3] (setting [7]) is -4%; in test [3] (setting [8]), 0%; in test [3] (at 50.0 µM), 80.9% (active); in test [4] (setting [7]) it was -3%; in test [4] (setting [8]), 6%; in test [4] (at 50.0 µM), 40%. Also, the growth inhibition in test [5] (setting [7]) was 4%; in test [5] (setting [8]) it was 42%; in test [5] (at 50.0 µM) it was 63.2%; in test [6] (setting [7]), -3%; in test [6] (setting [8]), 13%; in test [6] (at 50.0 µM), 46.6%.
For `COc1ccc(C(c2cc3c(cc2O)OCO3)N2CCOCC2)c(OC)c1OC` (stereo not given), the growth inhibition in test [1] (setting [7]) is 4%; in test [1] (setting [8]), 96% (active); in test [1] (at 50.0 µM), 95.5% (active); in test [2] (setting [7]), 4%; in test [2] (setting [8]), 97% (active); in test [2] (at 50.0 µM), 99.6% (active). Moreover, the growth inhibition in test [3] (setting [7]) was 0%; in test [3] (setting [8]), 74% (active); in test [3] (at 50.0 µM), 62.9%; in test [4] (setting [7]) it was -6%; in test [4] (setting [8]), 63%; in test [4] (at 50.0 µM), 24.4%. Further, the growth inhibition in test [5] (setting [7]) was 0%; in test [5] (setting [8]), 87% (active); in test [5] (at 50.0 µM) it was 98.7% (active); in test [6] (setting [7]), 2%; in test [6] (setting [8]), 63%; in test [6] (at 50.0 µM) it was 83% (active).
With `Fc1ccc(NC(=S)SCc2ccc(Cl)cc2)c(F)c1`, the growth inhibition was 19% in test [1] (setting [7]); 99% (active) in test [1] (setting [8]); 99.3% (active) in test [1] (at 50.0 µM); 11% in test [2] (setting [7]); 99% (active) in test [2] (setting [8]); 99.6% (active) in test [2] (at 50.0 µM). Further, the growth inhibition in test [3] (setting [7]) is 13%; in test [3] (setting [8]), 99% (active); in test [3] (at 50.0 µM) it was 99.5% (active); in test [4] (setting [7]), -2%; in test [4] (setting [8]), 99% (active); in test [4] (at 50.0 µM), 99.4% (active). Further, the growth inhibition in test [5] (setting [7]) was 19%; in test [5] (setting [8]) it was 98% (active); in test [5] (at 50.0 µM), 99.5% (active); in test [6] (setting [7]), 7%; in test [6] (setting [8]) it was 98% (active); in test [6] (at 50.0 µM), 99.5% (active).
Turning to `O=[N+]([O-])C1(CO)COC(CCc2ccccc2)OC1` (stereo not given), the growth inhibition in test [1] (setting [7]) is -2%; in test [1] (setting [8]), 5%; in test [1] (at 50.0 µM) it was 67.7%; in test [2] (setting [7]), 0%; in test [2] (setting [8]), 3%; in test [2] (at 50.0 µM) it was 78.2% (active). Further, the growth inhibition in test [3] (setting [7]) is 2%; in test [3] (setting [8]) it was 5%; in test [3] (at 50.0 µM), 82.3% (active); in test [4] (setting [7]), 2%; in test [4] (setting [8]), 3%; in test [4] (at 50.0 µM) it was 97.5% (active). Moreover, the growth inhibition was -2% in test [5] (setting [7]); -3% in test [5] (setting [8]); 65.5% in test [5] (at 50.0 µM); 0% in test [6] (setting [7]); 3% in test [6] (setting [8]); 98.4% (active) in test [6] (at 50.0 µM).
With `CC(=O)NC1=C(Sc2ccc(C)cc2)C(=O)c2ccccc2C1=O`, the growth inhibition is 63% in test [1] (setting [7]); 98% (active) in test [1] (setting [8]); 54.4% in test [1] (at 50.0 µM); 96% (active) in test [2] (setting [7]); 99% (active) in test [2] (setting [8]); 10.1% in test [2] (at 50.0 µM). Besides, the growth inhibition in test [3] (setting [7]) is 72% (active); in test [3] (setting [8]) it was 95% (active); in test [3] (at 50.0 µM), 29.8%; in test [4] (setting [7]), 35%; in test [4] (setting [8]), 97% (active); in test [4] (at 50.0 µM), -32.6%. The growth inhibition was 67% in test [5] (setting [7]); 98% (active) in test [5] (setting [8]); 42% in test [5] (at 50.0 µM); 99% (active) in test [6] (setting [7]); 99% (active) in test [6] (setting [8]); 23.1% in test [6] (at 50.0 µM).
Regarding `Cc1cc(N/N=C/c2ccc([N+](=O)[O-])o2)c2cc3c(cc2n1)OCO3`, the growth inhibition in test [1] (setting [7]) was 23%; in test [1] (setting [8]), 99% (active); in test [1] (at 50.0 µM), 96.7% (active); in test [2] (setting [7]) it was 16%; in test [2] (setting [8]), 100% (active); in test [2] (at 50.0 µM), 92.3% (active). For the same compound, the growth inhibition in test [3] (setting [7]) was 33%; in test [3] (setting [8]) it was 99% (active); in test [3] (at 50.0 µM), 97.5% (active); in test [4] (setting [7]) it was 4%; in test [4] (setting [8]), 99% (active); in test [4] (at 50.0 µM), 92.7% (active). Besides, the growth inhibition in test [5] (setting [7]) was 8%; in test [5] (setting [8]) it was 99% (active); in test [5] (at 50.0 µM) it was 90.5% (active); in test [6] (setting [7]), 23%; in test [6] (setting [8]), 99% (active); in test [6] (at 50.0 µM) it was 95.3% (active).

The values above are taken from PubChem BioAssay (NCI).
